Assay outcomes as filed in PubChem.
A selection: hits, their analogues and other compounds. The true share with any hit is near 0.98%.
EBV gp42 block: blocks Epstein-Barr virus glycoprotein 42 binding; AID 1085; inhibition, % (tested at 21.74 µM); hit rate 0.42% among 220,000; Fluorescence polarization binding assay, mP read-out; in the data active = inhibition above about 50%
Keap1 Nrf2 FP: inhibitors of human Keap1-Nrf2 protein-protein interaction | Q14145 | Keap1 Kelch-Nrf2 peptide fluorescence polarization, 1536-well | inhibition, % at 9.4 µM | hit rate 0.15% among 340,000 | AID 504523; in the data active = inhibition above about 12%;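 note: human Keap1 Kelch domain with fluorescein labeled Nrf2 9mer peptide probe; higher means more block of Keap1 binding to Nrf2 peptide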
RTF Ca sens inh: cardiac RTF calcium desensitization; P19429+P45379; IANBD-labeled cardiac RTF, Ca2+ fluorescence; inhibition, % at 7.15 µM; hit rate 0.12% among 340,000; AID 493244;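 active = inhibition above the mean inhibition of all tested compounds plus 3 SD, cut at about 17% in these data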;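 note: assay run at fixed EC70 calcium of 1.6 mM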
C-LANA FP: inhibitors of KSHV LANA C-terminal domain DNA binding; inhibition, % at 9 µM; hit rate 0.078% among 340,000; AID 504423; MBP-C-LANA/FAM-LBS DNA binding, fluorescence polarization;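 active = highest replicate inhibition at or above 60% at 9 µM, even if other replicates fall short; inactive = all replicates below 60% inhibition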
cardiac RTF act: cardiac RTF calcium sensitization; IANBD-labeled TnC RTF fluorescence at EC20 calcium; 0% EC20 calcium, 100% full calcium; activation, % at 7.2 µM; hit rate 0.24% among 340,000; P19429+P45379;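 active = activation above the mean over all tested compounds plus 3 SD, cut at about 30% in these data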;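 note: rise in fluorescence read as greater calcium sensitivity of cardiac thin filaments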
E coli Lon inh: inhibitors of E. coli Lon protease; inhibition, % at 7.94 µM; hit rate 0.42% among 360,000; AID 602123; P0A9M0; purified E. coli Lon protease, fluorescence polarization; in the data active = inhibition above about 13%, passing the limit was not always enough
E coli Lon conf: confirmation of E. coli Lon protease inhibitors; hit rate 31% among 1,400; purified E. coli Lon, fluorescence polarization; shares compounds with E coli Lon inh; AID 602230; inhibition, % at 7.94 µM; in the data active = inhibition above about 16%
Of the large screens only hits and unclear results are named; the others gave an inactive call (follow-up assays come after a bar, where shown).

Cc1cc2oc(=O)cc(CN3CCN(C/C=C/c4ccccc4)CC3)c2cc1O	E coli Lon inh 22 | E coli Lon conf inactive
Cc1ccc(/C=C/C(=O)Nc2cccc3cccnc23)o1	E coli Lon inh 70 | E coli Lon conf 30
CC1CCN(C(=O)C(C)NCc2ccc(F)cc2)CC1 (configuration not stated)	E coli Lon inh 36 (no result: EBV gp42 block) | E coli Lon conf inactive
COCCNC(=O)NC(=O)CN1CCCc2ccccc21	E coli Lon inh 48 | E coli Lon conf inactive
O=C(COc1ccccc1Cl)NC(=O)NC1CCCCC1	none (no result: EBV gp42 block)
COc1ccc(C(NC(=O)CNC(C)=O)C(=O)Nc2ccc3c(c2)OCCO3)cc1 (configuration not stated)	E coli Lon inh 14 | E coli Lon conf inactive
CCCOc1ccc(-c2c(=O)n(O)c3ccccc3[n+]2[O-])cc1	none (no result: EBV gp42 block)
CC(=O)Nc1ccc(Nc2c3c4c(cccc4n(C)c2=O)C(=O)c2ccccc2-3)cc1	EBV gp42 block 141, cardiac RTF act 178, E coli Lon inh 148 | E coli Lon conf 178
O=C(Cn1nc(-c2ccccc2)ccc1=O)N1CCCCC1	none (no result: EBV gp42 block)
C=CCn1c(=O)[nH]c2nc3cc(N=CN(C)C)c(C)cc3nc2c1=O	EBV gp42 block 118, cardiac RTF act 131, E coli Lon inh 158 | E coli Lon conf active
Cc1ccc(NC(=O)COC(=O)c2ccc([N+](=O)[O-])o2)cc1S(=O)(=O)N1CCCCC1	none
CCOC(=O)c1[nH]c(C)c(C(=O)OC)c1C	none
CCOc1ccc(Nc2nc(NCC(=O)O)nc(N)c2[N+](=O)[O-])cc1	E coli Lon inh 19 (no result: EBV gp42 block) | E coli Lon conf inactive
CC1CCCN(C(=O)C(=O)c2cn(CC(=O)N3CCCCCC3)c3ccccc23)C1 (configuration not stated)	E coli Lon inh 21 (no result: EBV gp42 block) | E coli Lon conf inactive
COc1ccc(N2C(=O)[C@@H]3[C@H](C2=O)[C@H]2c4ccccc4C=CN2[C@@H]3C(=O)Nc2ccccc2)cc1	none
O=C(C1=C(O)C(=O)N(CCc2ccccc2)C1c1ccncc1)c1cc2ccccc2o1 (configuration not stated)	none
Cc1[nH]c2ccccc2c1/C=N\NC(=O)c1ccco1	E coli Lon inh 159 (no result: EBV gp42 block) | E coli Lon conf inactive
O=C(NCc1ccccc1)c1cc(C2COCCN2C(=O)c2cccs2)on1 (configuration not stated)	none (no result: EBV gp42 block, Keap1 Nrf2 FP, RTF Ca sens inh, C-LANA FP, cardiac RTF act)
